“And” between values parts separate entries of the source, which are not always exact repeats. Identical values can stand only once. The campaign covered roughly 5,500 compounds. About 2,000 (36%) were called active. Roughly 18% stayed inconclusive and do not appear here. Some of the results follow. A number with no mark means an inactive call. Cut-off read from the data, not from the text of the source: active = normalized growth mostly below about 0.91 (no sharp cut-off); inconclusive = no clear call, values can overlap the other calls; inactive = mostly above about 0.92.
Assay: chemical genetic growth profiling, strain panel (AID 1159580);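 note: tested at 20 µM; growth read once vehicle control cultures reached saturation at 30 °C; 1 = growth at the plate median or of vehicle wells; lower values mean less growth of the strain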
Settings: S. cerevisiae deletion strains, growth OD

Q: For `CC1=CC(=O)c2ccccc2C1=O`, which normalized growth (locus YAL013W, strain DEP1, active compounds read low) is on record?
A: 0.0548 (active)

Q: And the normalized growth (locus YAL021C, strain ccr4, active compounds read low)?
A: 1.02

Q: And the normalized growth (locus YAL026C, strain drs2, active compounds read low)?
A: 0.903 (active)

Q: What about the normalized growth (locus YAL030W, strain snc1, active compounds read low) of the same compound?
A: 1.02

Q: And the normalized growth (locus YBL061C, strain skt5, active compounds read low)?
A: 1.03

Q: And the normalized growth (locus YBR009C, strain hhf1, active compounds read low)?
A: 0.757 (active)

Q: And the normalized growth (locus YBR021W, strain FUR4, active compounds read low)?
A: 0.0857 (active)

Q: And the normalized growth (locus YBR023C, strain chs3, active compounds read low)?
A: 0.999

Q: What about the normalized growth (locus YBR171W, strain sec66, active compounds read low) of the same compound?
A: 1.03

Q: What about the normalized growth (locus YBR229C, strain ROT2, active compounds read low) of the same compound?
A: 0.076 (active)

Q: And the normalized growth (locus YBR231C, strain swc5, active compounds read low)?
A: 0.955

Q: And the normalized growth (locus YBR279W, strain paf1, active compounds read low)?
A: 0.971

Q: And the normalized growth (locus YCL011C, strain gbp2, active compounds read low)?
A: 0.864 (active)

Q: And the normalized growth (locus YCL016C, strain dcc1, active compounds read low)?
A: 0.933

Q: What about the normalized growth (locus YCL029C, strain bik1, active compounds read low) of the same compound?
A: 0.0624 (active)

Q: What about the normalized growth (locus YCL061C, strain MRC1, active compounds read low) of the same compound?
A: 0.932

Q: And the normalized growth (locus YCL069W, strain vba3, active compounds read low)?
A: 0.967

Q: What about the normalized growth (locus YCR088W, strain abp1, active compounds read low) of the same compound?
A: 1.03

Q: What about the normalized growth (locus YDL005C, strain med2, active compounds read low) of the same compound?
A: 1.03

Q: And the normalized growth (locus YDL035C, strain GPR1, active compounds read low)?
A: 0.0512 (active)

Q: And the normalized growth (locus YDL040C, strain nat1, active compounds read low)?
A: 1.03

Q: What about the normalized growth (locus YDL074C, strain BRE1, active compounds read low) of the same compound?
A: 0.108 (active)

Q: What about the normalized growth (locus YDL101C, strain DUN1, active compounds read low) of the same compound?
A: 0.0567 (active)

Q: And the normalized growth (locus YDL134C, strain PPH21, active compounds read low)?
A: 0.046 (active)

Q: What about the normalized growth (locus YDL185W, strain tfp1, active compounds read low) of the same compound?
A: 0.0717 (active)

Q: And the normalized growth (locus YDL192W, strain arf1, active compounds read low)?
A: 0.0585 (active)

Q: And the normalized growth (locus YDR001C, strain nth1, active compounds read low)?
A: 1.04

Q: And the normalized growth (locus YDR069C, strain doa4, active compounds read low)?
A: 1.03

Q: And the normalized growth (locus YDR101C, strain arx1, active compounds read low)?
A: 0.0639 (active)

Q: What about the normalized growth (locus YDR137W, strain rgp1, active compounds read low) of the same compound?
A: 0.916

Q: And the normalized growth (locus YDR150W, strain NUM1, active compounds read low)?
A: 0.0617 (active)

Q: And the normalized growth (locus YDR159W, strain sac3, active compounds read low)?
A: 0.983

Q: What about the normalized growth (locus YDR162C, strain NBP2, active compounds read low) of the same compound?
A: 0.054 (active)

Q: What about the normalized growth (locus YDR195W, strain ref2) of the same compound?
A: 1.3 [resistant] (active)

Q: What about the normalized growth (locus YDR297W, strain sur2, active compounds read low) of the same compound?
A: 0.988

Q: What about the normalized growth (locus YDR318W, strain mcm21, active compounds read low) of the same compound?
A: 0.0603 (active)

Q: What about the normalized growth (locus YDR334W, strain swr1, active compounds read low) of the same compound?
A: 1.01

Q: And the normalized growth (locus YDR335W, strain msn5, active compounds read low)?
A: 1.01

Q: What about the normalized growth (locus YDR388W, active compounds read low) of the same compound?
A: 0.0538 (active)

Q: What about the normalized growth (locus YDR392W, strain spt3, active compounds read low) of the same compound?
A: 0.539 (active)

Q: What about the normalized growth (locus YDR502C, strain sam2, active compounds read low) of the same compound?
A: 0.059 (active)

Q: What about the normalized growth (locus YEL003W, strain gim4, active compounds read low) of the same compound?
A: 0.938

Q: And the normalized growth (locus YEL037C, strain rad23, active compounds read low)?
A: 0.994

Q: And the normalized growth (locus YEL061C, strain CIN8 (second series), active compounds read low)?
A: 1.02

Q: And the normalized growth (locus YEL061C, strain CIN8, active compounds read low)?
A: 0.0492 (active)

Q: What about the normalized growth (locus YER015W, strain faa2, active compounds read low) of the same compound?
A: 0.971

Q: What about the normalized growth (locus YER016W, strain bim1, active compounds read low) of the same compound?
A: 1.02

Q: What about the normalized growth (locus YER110C, active compounds read low) of the same compound?
A: 0.0711 (active)

Q: What about the normalized growth (locus YER111C, strain swi4, active compounds read low) of the same compound?
A: 1.02

Q: What about the normalized growth (locus YER155C, strain BEM2 (second series), active compounds read low) of the same compound?
A: 0.993

Q: And the normalized growth (locus YER155C, strain BEM2, active compounds read low)?
A: 0.076 (active)

Q: What about the normalized growth (locus YER167W, strain BCK2, active compounds read low) of the same compound?
A: 0.0494 (active)

Q: And the normalized growth (locus YFR010W, strain ubp6, active compounds read low)?
A: 0.989

Q: What about the normalized growth (locus YGL078C, strain dbp3, active compounds read low) of the same compound?
A: 0.294 (active)

Q: What about the normalized growth (locus YGL086W, strain mad1, active compounds read low) of the same compound?
A: 0.0543 (active)

Q: And the normalized growth (locus YGL167C, strain pmr1, active compounds read low)?
A: 1.04

Q: What about the normalized growth (locus YGL173C, strain kem1, active compounds read low) of the same compound?
A: 0.987

Q: And the normalized growth (locus YGL227W, strain vid30, active compounds read low)?
A: 0.974

Q: And the normalized growth (locus YGL240W, strain doc1, active compounds read low)?
A: 0.871 (active)

Q: And the normalized growth (locus YGL248W, strain PDE1, active compounds read low)?
A: 0.0439 (active)

Q: And the normalized growth (locus YGL253W, strain hxk2, active compounds read low)?
A: 0.887 (active)

Q: And the normalized growth (locus YGR078C, strain PAC10, active compounds read low)?
A: 0.0487 (active)

Q: And the normalized growth (locus YGR135W, strain pre9, active compounds read low)?
A: 0.0619 (active)

Q: What about the normalized growth (locus YGR229C, strain SMI1, active compounds read low) of the same compound?
A: 0.0566 (active)

Q: And the normalized growth (locus YGR252W, strain gcn5, active compounds read low)?
A: 0.168 (active)

Q: What about the normalized growth (locus YHR013C, strain ard1, active compounds read low) of the same compound?
A: 1.17 [resistant] (active)

Q: And the normalized growth (locus YHR027C, strain rpn1, active compounds read low)?
A: 0.997

Q: What about the normalized growth (locus YHR030C, strain SLT2, active compounds read low) of the same compound?
A: 0.0463 (active) and 0.306 (active)

Q: And the normalized growth (locus YHR079C, strain IRE1 (second series), active compounds read low)?
A: 0.0572 (active)

Q: And the normalized growth (locus YHR079C, strain IRE1, active compounds read low)?
A: 0.291 (active)

Q: And the normalized growth (locus YHR094C, strain hxt1, active compounds read low)?
A: 0.0585 (active)

Q: What about the normalized growth (locus YHR129C, strain ARP1, active compounds read low) of the same compound?
A: 0.058 (active)

Q: What about the normalized growth (locus YHR142W, strain chs7, active compounds read low) of the same compound?
A: 0.838 (active)

Q: And the normalized growth (locus YHR200W, strain rpn10, active compounds read low)?
A: 0.0601 (active)

Q: What about the normalized growth (locus YIL066C, strain RNR3, active compounds read low) of the same compound?
A: 0.0506 (active)

Q: And the normalized growth (locus YIL073C, strain SPO22, active compounds read low)?
A: 0.117 (active)

Q: And the normalized growth (locus YIL125W, strain kgd1, active compounds read low)?
A: 0.419 (active)

Q: And the normalized growth (locus YIR030C, strain dcg1, active compounds read low)?
A: 0.0593 (active)

Q: And the normalized growth (locus YJL092W, strain hpr5, active compounds read low)?
A: 1.02

Q: What about the normalized growth (locus YJL095W, strain BCK1 (second series), active compounds read low) of the same compound?
A: 1.02

Q: And the normalized growth (locus YJL095W, strain BCK1, active compounds read low)?
A: 0.0528 (active) and 0.292 (active)

Q: And the normalized growth (locus YJL115W, strain asf1, active compounds read low)?
A: 1.03

Q: What about the normalized growth (locus YJL129C, strain trk1, active compounds read low) of the same compound?
A: 1.02

Q: And the normalized growth (locus YJL134W, strain LCB3, active compounds read low)?
A: 0.0458 (active)

Q: And the normalized growth (locus YJL154C, strain vps35, active compounds read low)?
A: 1.03

Q: And the normalized growth (locus YJL164C, strain tpk1, active compounds read low)?
A: 0.934

Q: What about the normalized growth (locus YJL166W, strain qcr8, active compounds read low) of the same compound?
A: 0.639 (active)

Q: What about the normalized growth (locus YJL168C, strain set2, active compounds read low) of the same compound?
A: 0.0804 (active)

Q: What about the normalized growth (locus YJL187C, strain SWE1 (second series), active compounds read low) of the same compound?
A: 0.0592 (active)

Q: And the normalized growth (locus YJR043C, strain POL32, active compounds read low)?
A: 0.0645 (active)

Q: And the normalized growth (locus YJR066W, strain TOR1, active compounds read low)?
A: 0.368 (active)

Reference: PubChem BioAssay AID1159580 (chemical genetic matrix, 2015)
